Hits are enriched below; roughly 8.1% of the tested compounds scored in any of these assays.
ELG1 repair inh = qHTS screen for small molecules that inhibit ELG1-dependent DNA repair in human embryonic kidney (HEK293T) cells expressing luciferase-tagged ELG1; HEK293T ELG1-luciferase reporter, luminescence, 16 h; DNA damage induced by 5-fluorouridine; Potency, µM (top dose mostly 46.1 µM), for the others: at the top dose activity change, negative = inhibition, actives largely listed as inhibitors; actives 2.3% (n = 330,000); also: % is scaled to controls: 0 for no effect and ±100 for the full control effect; nearly all actives have a fitted effect of over 55% in size
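Overnight (16 hr) co-exposure of 2,000 cells/well to 5-fluorouridine and compound at 37 °C preceded detection. Luciferase was quantified via ONE-Glo luminescence; loss of signal denotes inhibition.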
SW480 rerep = A quantitative high throughput screen for small molecules that induce DNA re-replication in SW480 colon adenocarcinoma cells. AID 624297, 2012. actives 1.8% (n = 340,000). Potency, µM (top dose mostly 46.1 µM), for inactives: at the top dose re-replication activation, hits mostly activators. SW480 DNA re-replication, Hoechst DNA content imaging, 48 h; also: % of control where 0% means no effect; nearly all actives have a fitted effect of over 55% in size
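Compounds, transferred as 23 nL by pin tool, were incubated with cells for 48 hr; DNA content per nucleus was then quantified by Hoechst staining and fluorescence plate imaging.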
KB-V1 MDR tox = qHTS assay for MDR1-selective chemotherapeutics: Primary screen using the drug-selected MDR subline cells KB-V1 | KB-V1 MDR cells viability, CellTiter-Glo, 72 h | Potency, µM (doses to about 46.1 µM), most hits filed as cytotoxic | actives 3.4% (n = 400,000) | AID 1347076, 2019; also: % is scaled to controls: 0 for no effect and ±100 for the full control effect; nearly all actives have a fitted effect of over 60% in size
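Cells of the MDR subline KB-V1 are plated, dosed with compound at multiple concentrations, and incubated 72 h at 37 degrees C; CellTiter-Glo is then added and luminescence read after 10 min.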
KB-3-1 cytotox = qHTS assay for MDR1-selective chemotherapeutics: Primary screen using the parental adenocarcinoma cell KB-3-1; KB-3-1 viability, CellTiter-Glo ATP luminescence, 72 h; Potency, µM (doses to about 46.1 µM), most hits filed as cytotoxic; actives 1.4% (n = 400,000); also: % is scaled to controls: 0 for no effect and ±100 for the full control effect; nearly all actives have a fitted effect of over 60% in size
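Luminescent ATP read-out (CellTiter-Glo) measures survival of drug-naive KB-3-1 cells after 72 h compound exposure at 37 °C. Titration series was screened from lowest to highest concentration, with DMSO vehicle plates as background controls.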
MCF10A rerep = A quantitative high throughput screen for small molecules that induce DNA re-replication in MCF 10a normal breast cells | MCF 10A DNA re-replication, Hoechst nuclear intensity, 48 h | Potency, µM (doses to about 46.1 µM), inactives show at the highest dose activity, positive = re-replication, most hits filed as activators | actives 2.9% (n = 350,000) | AID 624296, 2012; also: % of control where 0% means no effect; nearly all actives have a fitted effect of over 50% in size
An asterisk follows results filed as active; ! = repeats disagree; [ ] = remark or other dose. Calls follow the shape of the dose curve; as a rule, active = well fitted curve in the direction sought with a large enough effect; inconclusive = small, poorly fitted or top-dose-only effect, or another doubt; inactive = no such curve, though single readings can be large; an effect the other way counts as inactive or inconclusive. Potency is read from the fitted curve at half-maximal effect.

What do the screens show for `CCc1ccc(CN/C=C/C(=O)c2ccc(Br)cc2)cc1`?
ELG1 repair inh: inconclusive; SW480 rerep: -9%; KB-V1 MDR tox: inactive; KB-3-1 cytotox: inactive; MCF10A rerep: 0%

What do the screens show for `Cc1cccc(CN2CCN(C(C)C(=O)NC(C)c3ccccc3)CC2)c1` (stereo unspecified)?
ELG1 repair inh: 1%; SW480 rerep: inconclusive; KB-V1 MDR tox: inactive; KB-3-1 cytotox: inactive; MCF10A rerep: 10%

What do the screens show for `N/C(=N\N=C\c1ccc([N+](=O)[O-])cc1)c1nonc1N`?
ELG1 repair inh: inconclusive; SW480 rerep: -11%; KB-V1 MDR tox: inactive; KB-3-1 cytotox: inactive; MCF10A rerep: -4%

How did O=C(CSCC(=O)NN=Cc1ccccc1O)NN=Cc1ccccc1O do in these assays?
SW480 rerep: inconclusive; MCF10A rerep: 15µM*

What do the screens show for `CC(=O)Nc1nnc(SCC(=O)N2CCCc3ccccc32)s1`?
ELG1 repair inh: 1%; SW480 rerep: -11%; KB-V1 MDR tox: inactive; KB-3-1 cytotox: inactive; MCF10A rerep: 1.8µM*

How did Cc1c(OC(C)C(=O)NCC(O)c2ccccc2)ccc2c3c(c(=O)oc12)CCCC3 (stereo unspecified) do in these assays?
ELG1 repair inh: 15µM*; SW480 rerep: 12%; KB-V1 MDR tox: inactive; KB-3-1 cytotox: inactive; MCF10A rerep: -32%

How did CC1CCN(Cc2c(C(=O)N/N=C/c3cc(Br)ccc3O)nnn2-c2nonc2N)CC1 do in these assays?
ELG1 repair inh: 2.6µM*; SW480 rerep: inconclusive; KB-V1 MDR tox: inconclusive; KB-3-1 cytotox: inconclusive; MCF10A rerep: 2%

What do the screens show for `CCCN(CC(=O)Nc1ccccc1C)C(=O)CCl`?
ELG1 repair inh: 7.3µM*; SW480 rerep: 20%; KB-V1 MDR tox: inconclusive; KB-3-1 cytotox: 16µM*; MCF10A rerep: inconclusive

What do the screens show for `CCCN(CC(=O)Nc1ccccc1C)C(=O)COc1c(C)cccc1C`?
ELG1 repair inh: -6%; SW480 rerep: 3%; KB-V1 MDR tox: inactive; KB-3-1 cytotox: inactive; MCF10A rerep: -3%

Results for O=C(NCc1nnc(SCC(=O)N2CCOCC2)o1)c1c(F)cccc1Cl ?
ELG1 repair inh: 3%; SW480 rerep: -18%; KB-V1 MDR tox: inactive; KB-3-1 cytotox: inactive; MCF10A rerep: 2%

Results for O=C(NCCc1ccccc1)C(=O)NCCC1CCCCN1S(=O)(=O)c1ccccc1 (stereo unspecified) ?
ELG1 repair inh: -20%; SW480 rerep: 1%; KB-V1 MDR tox: inactive; KB-3-1 cytotox: inactive; MCF10A rerep: 7%

Results for CCN(CC)C(=O)c1ccc(S(=O)(=O)N2CCC(c3nc4ccccc4s3)CC2)cc1 ?
ELG1 repair inh: inconclusive; SW480 rerep: 0%; KB-V1 MDR tox: 7.3µM*; KB-3-1 cytotox: 21µM*; MCF10A rerep: inconclusive

What do the screens show for `O=C(CC1Oc2ccccc2NC1=O)NCc1ccccc1` (stereo unspecified)?
ELG1 repair inh: -1%; SW480 rerep: 0%; KB-V1 MDR tox: inactive; KB-3-1 cytotox: inactive; MCF10A rerep: 30%

How did Cc1cc(C)c(C#N)c(SCc2ccccc2F)n1 do in these assays?
ELG1 repair inh: 4%; SW480 rerep: 1%; KB-V1 MDR tox: inactive; KB-3-1 cytotox: inactive; MCF10A rerep: 9%

How did CCc1oc2ccccc2c1C(=O)c1cc(Br)c(O)c(Br)c1 do in these assays?
ELG1 repair inh: -7%; SW480 rerep: -1%; KB-V1 MDR tox: inactive; KB-3-1 cytotox: inactive; MCF10A rerep: 7.3µM*

How did Cc1ccccc1NC(=O)c1nc(S(C)(=O)=O)ncc1Cl do in these assays?
ELG1 repair inh: inconclusive; SW480 rerep: inconclusive; KB-V1 MDR tox: inactive; KB-3-1 cytotox: inactive; MCF10A rerep: inconclusive

Assay outcomes (PubChem)
